This passage reports growth results from PubChem BioAssay (NCI).

The structures appear in SMILES notation. About 83,000 compounds went through this panel and 20% of them were active in at least one assay; those are over-represented in the sample as a whole.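 Cell lines were cultured in 96-well plates, exposed to a single compound concentration, and assessed for percent growth 48 hours later.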 Calls of active or inactive are those of the source. How the source made its calls: active means growth percent below 10; inactive means the rest.

The test system of this assay is UACC-257 melanoma. The assay can be described thus: NCI-60 one-dose screen, 48 h (100 = growth as untreated, 0 = no growth, -100 = all killed). To be noted: 10 µM unless noted.
Take `COc1cc(C2CC(=O)Nc3c2cnn3C)cc(OC)c1OC` (configuration not stated): the growth is 101% (inactive).
Then `C=C(c1ccc(C(=O)NCCCn2ccnc2)cc1)c1cc2c(cc1C)C(C)(C)CCC2(C)C`, with 99.2% (inactive).
Then `Nc1c(Br)cc2c(c1Br)Cc1cc(Cl)ccc1-2`, with 111% (inactive); and `CCCCCCCCCCCCNC(=O)N[C@H](C(=O)N[C@H]1/C=C/CCNC(=O)/C=C/[C@H](C)NC1=O)C(C)C`, with 49.9% (inactive); and `C=C(C)[C@@H]1CC[C@]2(C(=O)NS(=O)(=O)c3ccccc3)CC[C@]3(C)[C@H](CC[C@@H]4[C@@]5(C)CC[C@H](OC(=O)NS(=O)(=O)c6ccccc6)C(C)(C)[C@@H]5CC[C@]43C)[C@@H]12`, with 27.8% (inactive).
Then `Cc1cc(-c2ccccc2)on1`, with 109% (inactive); and `CNC(=O)c1c(NC(=O)c2cccc(C(F)(F)F)c2)sc2c1CCC(=O)C2`, with -11% (active).
With `COc1ccccc1/C=C/C(=O)CCC(=O)O`, the growth was 115% (inactive).
The figure for `CCc1c(C)c2ccc(O)c(-c3cc(-c4ccccc4)c(C#N)c(=O)[nH]3)c2oc1=O` is 123% (inactive); for `O=C1OCC2=C1C(c1ccccc1)c1cc3c(cc1N2CCO)OCO3` (configuration not stated) it is 58.3% (inactive).
The figure for `CCCCCCCCCCCCNC(=O)N[C@H](C(=O)N[C@H]1/C=C/OCCNC(=O)/C=C/[C@H](C(C)C)NC1=O)C(C)C` is 93.1% (inactive); for `COc1ccc2c(c1)OC1=C(C(=O)OC1)C2c1cc(OC)c2c(c1)OCCO2` (configuration not stated) it is 61% (inactive).
The figure for `O=S1(=O)NCCN1CCNc1nccc(-c2c(-c3cccc(O)c3)nc3sccn23)n1` is 59.7% (inactive).
Regarding `O=C(CC(=O)C(F)(F)C(F)(F)C(F)(F)F)c1cc2ccccc2o1`, the growth is 100% (inactive).
Then `Clc1cc2nc(-c3ccccc3)c(-c3ccccc3)nc2cc1Cl`, with 111% (inactive).
Then `CC(C)(C)c1ccc(C(=O)Nc2sc3cc(O)ccc3c2C(N)=O)cc1`, with 95.2% (inactive).
Take `CC1=CCC2C1CC=C(C)C(CC[C@H]1[C@@](C)(O)CCC3OC(C)(C)[C@H](OC(=O)c4ccccc4)CC[C@@]31C)C2(C)C` (some centres not stated): the growth was 81.3% (inactive).
Then `CC(=O)C1CCC2C3CC(C)=C4CC(O)CCC4(C)C3CCC12C` (configuration not stated), with 117% (inactive); and `CCN(CCC#N)c1ccccc1`, with 119% (inactive); and `O=S1(=O)NCCCN1CCNc1nccc(-c2c(-c3cccc(O)c3)nc3sccn23)n1`, with 39.9% (inactive).
The figure for `COc1ccc(-c2conc2-n2nc(-c3ccccc3)nc2-c2ccccc2)cc1` is 115% (inactive); for `COc1ccccc1CNCCCN1C(=O)c2ccc3c4c(ccc(c24)C1=O)C(=O)N(CCCCNCCCN)C3=O` it is -95% (active); for `Cc1ccc(C(=O)CC(=O)C(F)(F)C(F)(F)C(F)(F)F)s1` it is 105% (inactive).
Then `O=C1CCCN1C(O)CCN(Cc1ccccc1)Cc1ccc(Cl)cc1` (configuration not stated), with 106% (inactive); and `Nc1c(N)c2ccccc2c2ccccc12`, with 106% (inactive).
Regarding `CCOC(=O)C1=C(C)NC(=S)NC1c1ccccc1` (configuration not stated), the growth is 101% (inactive).
The figure for `CCOC(=O)C1=C(C(=O)OCC)N(c2cc(OC)c(OC)c(OC)c2)C(N)=C(C#N)C1c1cc(=O)[nH]c2ccccc12` (configuration not stated) is 101% (inactive).
Take `CC(=O)Nc1ccc(/C=N/N2CCCCCC2)cc1`: the growth was 114% (inactive).
Regarding `CCOC(=O)c1cnc(SCC)nc1SC#N`, the growth is 92.6% (inactive).
The figure for `CN1CCCN(CCNc2nccc(-c3c(-c4cccc(O)c4)nc4sccn34)n2)S1(=O)=O` is 36.8% (inactive).
With `CCN(CC)c1ccc(/C=C2/NC(=O)NC2=O)cc1`, the growth was 72.9% (inactive).
Then `CCOC(=O)c1ccc2c(c1)[n+](=O)c(C(=O)c1ccc3ccccc3c1)c(C(F)(F)F)n2[O-]`, with -71.7% (active).
